SMILES strings stand for the structures. Screen size: about 39,000 compounds; about 3,300 (8.5%) were called active. The sample holds actives, similar compounds and a random draw of the others, so the mix is not that of the screen.

The experiment concerns HepG2. Put plainly: cytotoxicity call (relative viability < 0.9). The settings on record: 10 µM.
Regarding `COc1ccc(NC(=O)N(C)C[C@@H]2OCCCC[C@@H](C)Oc3ccc(NC(=O)Cc4ccccc4)cc3C(=O)N([C@H](C)CO)C[C@@H]2C)cc1`, the cytotoxicity call is “inactive”. Next, `C[C@@H]1CN([C@@H](C)CO)C(=O)Cc2cc(NC(=O)NC3CCCCC3)ccc2O[C@@H]1CN(C)Cc1ccc(Cl)c(Cl)c1`: “active”; `C[C@@H]1CCCCO[C@H](CN(C)Cc2ccc(C(=O)O)cc2)[C@@H](C)CN([C@H](C)CO)C(=O)c2cc(NC(=O)Nc3ccc(F)cc3)ccc2O1`: “inactive”. Next, `Cc1ccc(S(=O)(=O)N[C@@H](Cc2ccccc2)C(=O)NCCn2cc(C(=O)NO)nn2)cc1`: “inactive”; `C[C@@H]1CN([C@@H](C)CO)C(=O)Cc2cc(NC(=O)c3ccncc3)ccc2O[C@@H]1CN(C)Cc1ccc(-c2ccccc2)cc1`: “inactive”. For `CN(C)CCCNC(=O)C[C@@H]1CC[C@@H]2[C@H](COC[C@@H](O)CN2S(=O)(=O)c2ccc(Cl)cc2)O1` the value was “inactive”.

Consider `C[C@@H]1CCCCO[C@H](CN(C)S(=O)(=O)c2ccccc2)[C@@H](C)CN([C@@H](C)CO)C(=O)c2cc(NC(=O)c3ccccc3)ccc2O1`, for which the cytotoxicity call was “inactive”. For `C[C@H]1CN([C@@H](C)CO)C(=O)Cc2cc(NC(=O)Nc3cccc4c3CCCC4)ccc2O[C@H]1CN(C)S(=O)(=O)c1ccc(Cl)cc1` the value was “inactive”; for `NC(C(=O)O)C(O)c1ccc(O)c(O)c1` (centres undefined), “active”.

`C[C@@H]1CN([C@H](C)CO)C(=O)c2cccc(NC(=O)Nc3ccc4c(c3)OCO4)c2O[C@H]1CN(C)S(C)(=O)=O`: the cytotoxicity call is “inactive”. For `COc1cccc(NC(=O)N(C)C[C@H]2Oc3cc(C#Cc4ccncc4)ccc3S(=O)(=O)N([C@@H](C)CO)C[C@@H]2C)c1` the value was “active”; for `C=CCNC(=O)[C@@H]1[C@H]2C(=O)O[C@H](c3ccccc3)[C@H](c3ccccc3)N2[C@H](c2ccccc2OCCO)[C@@]12C(=O)Nc1ccc(C#Cc3ccc(OC)cc3)cc12`, “inactive”; for `CSc1nc(=O)c(CCO)c(C)[nH]1`, “inactive”. For `CCNc1nc(NCC)nc(OCC#N)n1`, the cytotoxicity call was “inactive”.

For the compound `Cc1noc(C)c1NC(=O)N(C)C[C@H]1Oc2ccc(NS(C)(=O)=O)cc2C(=O)N([C@H](C)CO)C[C@H]1C`, the cytotoxicity call was “inactive”. Consider `C[C@@H]1CN([C@@H](C)CO)C(=O)c2cc(NC(=O)CCCN(C)C)ccc2O[C@@H]1CN(C)S(=O)(=O)c1ccccc1`, for which the cytotoxicity call was “inactive”.

Turning to `C[C@@H]1CN([C@H](C)CO)C(=O)c2ccccc2-c2ccccc2CO[C@@H]1CN(C)C(=O)Nc1ccccc1C(F)(F)F`, the cytotoxicity call is “inactive”. Next, `COc1ccc(CN(C)C[C@H]2OCCCC[C@@H](C)Oc3ccc(NC(=O)C4CCCCC4)cc3C(=O)N([C@@H](C)CO)C[C@@H]2C)cc1`: “inactive”; `CC(C)(C)C(=O)OCOP(=O)(COCCn1cnc2c(N)ncnc21)OCOC(=O)C(C)(C)C` [listing 1 of 2 here]: “active”; `CC(C)(C)C(=O)OCOP(=O)(COCCn1cnc2c(N)ncnc21)OCOC(=O)C(C)(C)C` [listing 2 of 2 here]: “active”. Consider `C[C@H]1CN([C@@H](C)CO)C(=O)c2cc(NC(=O)Cn3cnnn3)ccc2O[C@@H]1CN(C)S(=O)(=O)c1ccccc1`, for which the cytotoxicity call is “inactive”.

Take `CCCN(C)C[C@H]1OCCCC[C@H](C)Oc2ccc(NS(=O)(=O)c3ccc(Cl)cc3)cc2C(=O)N([C@H](C)CO)C[C@H]1C`: the cytotoxicity call was “inactive”. Next, `CC(C)NC(=O)Nc1cccc2c1O[C@H](CN(C)Cc1ccc(-c3ccccc3)cc1)[C@@H](C)CN([C@@H](C)CO)C2=O`: “active”; `O=C(C[C@H]1C[C@H]2c3cc(NC(=O)NC4CCCC4)ccc3O[C@H]2[C@H](CO)O1)NCc1ccc2c(c1)OCO2`: “inactive”. For `COc1ccc(CN(C)C[C@@H]2OCCCC[C@H](C)Oc3ccc(NS(=O)(=O)c4ccc(Cl)cc4)cc3C(=O)N([C@@H](C)CO)C[C@H]2C)cc1` the value was “active”; for `C[C@H]1CN([C@@H](C)CO)C(=O)c2cccc(NC(=O)Nc3ccc4c(c3)OCO4)c2O[C@@H]1CN(C)Cc1ccc(Cl)c(Cl)c1`, “inactive”; for `C(=N\Cc1cccnc1)/c1c2ccccc2cc2ccccc12`, “active”. Regarding `C[C@H](CO)N1C[C@H](C)[C@@H](CN(C)S(=O)(=O)c2ccc(F)cc2)Oc2ccc(NC(=O)Cc3ccccc3)cc2CC1=O`, the cytotoxicity call was “inactive”. For `Cc1ccc(S(=O)(=O)Nc2ccc3c(c2)C(=O)N([C@H](C)CO)C[C@H](C)[C@@H](CN(C)C(=O)Cc2ccccc2)OCCCC[C@H](C)O3)cc1` the value was “inactive”; for `C[C@H](CO)N1C[C@H](C)[C@H](CN(C)CC2CC2)Oc2ccc(NS(=O)(=O)c3ccc(F)cc3)cc2C1=O`, “inactive”. Regarding `C[C@@H]1CN([C@@H](C)CO)C(=O)c2cc(NC(=O)Nc3ccc(C(F)(F)F)cc3)ccc2O[C@@H](C)CCCCO[C@@H]1CN(C)C(=O)CCCN(C)C`, the cytotoxicity call is “inactive”. In the case of `C[C@@H]1CN([C@H](C)CO)S(=O)(=O)c2ccc(-c3ccccc3F)cc2O[C@@H]1CN(C)Cc1cncnc1`, the cytotoxicity call was “inactive”. For `C[C@@H]1CN([C@@H](C)CO)C(=O)c2cccc(NC(=O)Nc3ccccc3)c2O[C@H]1CN(C)S(C)(=O)=O` the value was “inactive”; for `COc1ccc(CNC(=O)C[C@H]2C[C@H]3c4cc(NS(=O)(=O)c5ccc(F)cc5)ccc4O[C@H]3[C@H](CO)O2)cc1`, “inactive”. Turning to `C[C@@H]1CN([C@@H](C)CO)C(=O)c2cc(NC(=O)Nc3ccccc3)ccc2O[C@H]1CN(C)Cc1ccc(C(F)(F)F)cc1`, the cytotoxicity call is “inactive”.

For the compound `C[C@@H]1CCCCO[C@@H](CN(C)C(=O)Nc2ccc3c(c2)OCO3)[C@@H](C)CN([C@@H](C)CO)C(=O)c2cc(NC(=O)CCC(F)(F)F)ccc2O1`, the cytotoxicity call is “inactive”.

As for `O=C1CN(S(=O)(=O)Cc2ccccc2)C[C@H]2[C@H](c3ccc(C#Cc4ccc(F)cc4)cc3)[C@H](CO)N12`, the cytotoxicity call was “inactive”. Next, `Cc1noc(C)c1S(=O)(=O)N(C)C[C@H]1OCCCC[C@H](C)Oc2ccc(NC(=O)Nc3cccc4ccccc34)cc2C(=O)N([C@H](C)CO)C[C@H]1C`: “inactive”. Next, `COc1cccc(S(=O)(=O)N2C[C@H](O)COC[C@@H]3O[C@H](CC(=O)N4CCN(C)CC4)CC[C@H]32)c1`: “inactive”. Next, `C[C@@H]1CN([C@@H](C)CO)C(=O)c2cc(NC(=O)C3CCCCC3)ccc2O[C@@H](C)CCCCO[C@H]1CN(C)Cc1ccc(C(F)(F)F)cc1`: “active”; `C[C@@H]1CN([C@H](C)CO)C(=O)Cc2cc(NC(=O)CCN3CCOCC3)ccc2O[C@H]1CN(C)S(=O)(=O)c1cccs1`: “inactive”; `CN1CCN([C@H](CNC(=O)C(=O)NCCN2CCOCC2)c2ccc(N(C)C)cc2)CC1`: “inactive”.

Turning to `COc1ccc(NC(=O)Nc2ccc3c(c2)C(=O)N([C@H](C)CO)C[C@@H](C)[C@H](CN(C)Cc2ccc(Cl)c(Cl)c2)O3)cc1`, the cytotoxicity call was “inactive”. As for `C[C@H]1CN([C@@H](C)CO)C(=O)c2cc(NC(=O)CCN3CCOCC3)ccc2O[C@@H]1CN(C)C(=O)NC1CCCCC1`, the cytotoxicity call is “inactive”.

`C[C@H]1CN([C@@H](C)CO)C(=O)Cc2cc(NC(=O)NC3CCCCC3)ccc2O[C@H]1CN(C)C(=O)Nc1ccc(C(F)(F)F)cc1`: the cytotoxicity call is “inactive”. Next, `CC(=O)N(C)C[C@H]1Oc2ncc(C#C[C@@H](C)O)cc2C(=O)N([C@@H](C)CO)C[C@H]1C`: “inactive”; `C[C@@H]1CN([C@H](C)CO)C(=O)c2cc(C#CCN(C)C)cnc2O[C@@H]1CN(C)C(=O)CCN1CCCCC1`: “inactive”; `C[C@@H]1CN([C@H](C)CO)C(=O)c2cccc(NC(=O)Nc3ccccc3)c2O[C@H]1CN(C)Cc1ccc(C(=O)Nc2ccccc2N)cc1`: “inactive”.

As for `Cc1cc(CN)cc(C)c1NC(=O)c1ccc(-c2cc(Cl)ccc2Cl)o1`, the cytotoxicity call was “active”. Next, `C[C@@H]1CN([C@@H](C)CO)C(=O)c2cc(NC(=O)Nc3ccc4c(c3)OCO4)ccc2O[C@@H](C)CCCCO[C@@H]1CN(C)Cc1ccc(C(F)(F)F)cc1`: “inactive”; `COc1ccc(NC(=O)N(C)C[C@H]2OCCCC[C@H](C)Oc3ccc(NC(=O)Nc4ccc5c(c4)OCO5)cc3C(=O)N([C@H](C)CO)C[C@@H]2C)cc1`: “inactive”; `COc1ccc(S(=O)(=O)N(C)C[C@H]2OCCCC[C@@H](C)Oc3ccc(NS(=O)(=O)c4ccc(Cl)cc4)cc3C(=O)N([C@@H](C)CO)C[C@H]2C)cc1`: “active”. For the compound `C[C@@H]1CN([C@@H](C)CO)C(=O)Cc2cc(NC(=O)Nc3ccc4c(c3)OCO4)ccc2O[C@H]1CN(C)C(=O)Nc1ccc(C(F)(F)F)cc1`, the cytotoxicity call was “inactive”. `Cc1ccc(S(=O)(=O)N(C)C[C@H]2OCCCC[C@H](C)Oc3ccc(NC(=O)C4CCCCC4)cc3C(=O)N([C@@H](C)CO)C[C@@H]2C)cc1`: the cytotoxicity call is “active”.

The values above are taken from the antibiotic and cytotoxicity screens of Wong et al. (2023).
